According to ChEMBL document CHEMBL2218924, “A broad activity screen in support of a chemogenomic map for kinase signalling research and drug discovery” (Biochem J, 2013):

Experiments:
[1] = biological target: Serine/threonine-protein kinase MRCK beta (Homo sapiens) (UniProt Q9Y5S2); details: at 1 µM
[2] = biological target: Serine/threonine-protein kinase MRCK beta (Homo sapiens) (UniProt Q9Y5S2); details: at 10 µM
[3] = biological target: Ribosomal protein S6 kinase alpha-5 (Homo sapiens) (UniProt O75582); details: at 1 µM
Chain of Ribosomal protein S6 kinase alpha-5 (Homo sapiens) (O75582 whole entry, looked up): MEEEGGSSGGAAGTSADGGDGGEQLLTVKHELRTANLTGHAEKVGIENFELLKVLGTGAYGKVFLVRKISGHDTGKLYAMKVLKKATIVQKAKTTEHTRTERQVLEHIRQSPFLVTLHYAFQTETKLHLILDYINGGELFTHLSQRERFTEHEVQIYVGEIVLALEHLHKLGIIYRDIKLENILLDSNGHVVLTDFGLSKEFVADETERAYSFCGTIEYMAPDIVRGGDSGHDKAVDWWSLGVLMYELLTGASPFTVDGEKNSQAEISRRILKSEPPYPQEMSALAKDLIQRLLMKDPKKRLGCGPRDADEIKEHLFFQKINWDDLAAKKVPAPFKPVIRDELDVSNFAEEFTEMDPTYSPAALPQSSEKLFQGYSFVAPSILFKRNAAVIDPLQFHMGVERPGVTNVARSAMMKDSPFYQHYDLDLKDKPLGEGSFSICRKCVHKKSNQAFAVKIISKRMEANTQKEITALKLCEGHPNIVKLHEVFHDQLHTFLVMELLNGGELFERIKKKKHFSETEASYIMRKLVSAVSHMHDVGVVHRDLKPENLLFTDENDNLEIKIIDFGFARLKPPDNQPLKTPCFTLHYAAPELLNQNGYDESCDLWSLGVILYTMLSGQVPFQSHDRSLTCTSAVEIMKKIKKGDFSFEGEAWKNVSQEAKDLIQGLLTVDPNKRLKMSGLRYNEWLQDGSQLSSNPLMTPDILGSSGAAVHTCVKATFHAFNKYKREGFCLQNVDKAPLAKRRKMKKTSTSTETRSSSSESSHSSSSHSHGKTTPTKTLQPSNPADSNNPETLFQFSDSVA

[4] = biological target: Ribosomal protein S6 kinase alpha-5 (Homo sapiens) (UniProt O75582); details: at 10 µM
[5] = biological target: Ribosomal protein S6 kinase alpha-4 (Homo sapiens) (UniProt O75676); details: at 1 µM
Chain of Ribosomal protein S6 kinase alpha-4 (Homo sapiens) (O75676 whole entry, looked up): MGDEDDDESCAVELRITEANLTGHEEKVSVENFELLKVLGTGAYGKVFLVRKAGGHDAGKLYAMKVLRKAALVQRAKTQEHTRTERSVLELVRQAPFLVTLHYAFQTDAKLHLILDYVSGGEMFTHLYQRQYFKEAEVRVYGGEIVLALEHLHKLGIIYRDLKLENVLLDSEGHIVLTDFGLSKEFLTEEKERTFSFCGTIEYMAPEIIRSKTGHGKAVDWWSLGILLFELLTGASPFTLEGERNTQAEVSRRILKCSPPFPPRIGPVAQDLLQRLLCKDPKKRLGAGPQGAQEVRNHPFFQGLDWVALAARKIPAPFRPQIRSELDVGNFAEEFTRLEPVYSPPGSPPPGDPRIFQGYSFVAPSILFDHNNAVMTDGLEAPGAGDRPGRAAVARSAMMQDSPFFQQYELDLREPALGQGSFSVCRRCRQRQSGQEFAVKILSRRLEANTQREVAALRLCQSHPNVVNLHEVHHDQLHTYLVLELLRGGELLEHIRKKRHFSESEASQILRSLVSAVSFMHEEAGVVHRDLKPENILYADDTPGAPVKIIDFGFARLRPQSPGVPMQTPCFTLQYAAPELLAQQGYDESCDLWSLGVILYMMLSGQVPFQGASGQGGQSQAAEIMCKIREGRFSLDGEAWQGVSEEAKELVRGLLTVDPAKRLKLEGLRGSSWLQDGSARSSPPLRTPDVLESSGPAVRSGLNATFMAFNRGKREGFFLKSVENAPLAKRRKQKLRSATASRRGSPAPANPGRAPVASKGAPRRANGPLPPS

[6] = biological target: Ribosomal protein S6 kinase alpha-4 (Homo sapiens) (UniProt O75676); details: at 10 µM
[7] = biological target: SRSF protein kinase 3 (Homo sapiens) (UniProt Q9UPE1); details: at 1 µM
Chain of SRSF protein kinase 3 (Homo sapiens) (Q9UPE1 whole entry): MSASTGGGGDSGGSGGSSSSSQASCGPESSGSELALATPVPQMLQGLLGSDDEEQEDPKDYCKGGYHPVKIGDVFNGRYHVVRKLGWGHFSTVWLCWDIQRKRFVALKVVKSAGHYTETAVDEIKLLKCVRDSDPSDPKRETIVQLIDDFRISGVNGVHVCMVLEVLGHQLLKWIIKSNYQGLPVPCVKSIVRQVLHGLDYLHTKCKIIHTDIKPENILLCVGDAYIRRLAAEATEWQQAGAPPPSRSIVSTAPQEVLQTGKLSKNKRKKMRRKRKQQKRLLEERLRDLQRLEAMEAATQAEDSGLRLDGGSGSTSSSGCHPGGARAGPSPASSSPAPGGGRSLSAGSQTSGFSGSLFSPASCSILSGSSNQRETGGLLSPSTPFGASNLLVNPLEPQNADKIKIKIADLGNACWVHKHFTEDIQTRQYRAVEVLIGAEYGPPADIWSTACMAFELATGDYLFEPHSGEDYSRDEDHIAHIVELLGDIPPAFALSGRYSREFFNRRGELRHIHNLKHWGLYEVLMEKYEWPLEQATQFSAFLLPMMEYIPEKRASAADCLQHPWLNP

[8] = biological target: SRSF protein kinase 3 (Homo sapiens) (UniProt Q9UPE1); details: at 10 µM
[9] = biological target: T1, Serine/threonine-protein kinase 4 (Homo sapiens) (UniProt Q13043); details: at 1 µM
T1 sequence (whole entry): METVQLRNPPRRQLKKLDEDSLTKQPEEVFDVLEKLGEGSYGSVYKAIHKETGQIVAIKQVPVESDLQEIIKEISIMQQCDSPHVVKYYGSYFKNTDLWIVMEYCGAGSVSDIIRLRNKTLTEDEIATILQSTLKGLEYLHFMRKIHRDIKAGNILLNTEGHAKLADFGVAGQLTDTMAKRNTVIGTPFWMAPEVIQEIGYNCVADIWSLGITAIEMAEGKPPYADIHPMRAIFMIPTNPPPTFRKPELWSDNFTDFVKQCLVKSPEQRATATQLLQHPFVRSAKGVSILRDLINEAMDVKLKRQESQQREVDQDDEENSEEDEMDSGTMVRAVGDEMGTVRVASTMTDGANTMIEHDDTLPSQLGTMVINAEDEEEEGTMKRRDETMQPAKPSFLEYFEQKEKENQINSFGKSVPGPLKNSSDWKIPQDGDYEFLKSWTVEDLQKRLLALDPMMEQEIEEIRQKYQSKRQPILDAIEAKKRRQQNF

[10] = biological target: T1, Serine/threonine-protein kinase 4 (Homo sapiens); details: at 10 µM
[11] = biological target: T2, Serine/threonine-protein kinase 3 (Homo sapiens) (UniProt Q13188); details: at 1 µM
T2 sequence (whole entry): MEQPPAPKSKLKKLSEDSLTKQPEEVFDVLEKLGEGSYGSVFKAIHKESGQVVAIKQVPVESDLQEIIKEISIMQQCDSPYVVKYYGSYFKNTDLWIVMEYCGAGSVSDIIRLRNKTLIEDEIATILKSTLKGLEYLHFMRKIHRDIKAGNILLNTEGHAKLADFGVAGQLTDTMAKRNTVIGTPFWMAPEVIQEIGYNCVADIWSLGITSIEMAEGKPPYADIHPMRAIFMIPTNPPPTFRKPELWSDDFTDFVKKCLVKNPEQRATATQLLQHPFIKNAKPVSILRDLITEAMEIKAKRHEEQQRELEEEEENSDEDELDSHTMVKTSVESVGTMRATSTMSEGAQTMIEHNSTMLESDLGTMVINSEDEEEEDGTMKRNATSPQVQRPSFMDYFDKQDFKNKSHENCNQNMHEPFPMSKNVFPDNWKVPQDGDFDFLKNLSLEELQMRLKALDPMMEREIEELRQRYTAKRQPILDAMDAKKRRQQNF

[12] = biological target: Serine/threonine-protein kinase 24 (Homo sapiens) (UniProt Q9Y6E0); details: at 1 µM
Chain of Serine/threonine-protein kinase 24 (Homo sapiens) (Q9Y6E0 whole entry, looked up): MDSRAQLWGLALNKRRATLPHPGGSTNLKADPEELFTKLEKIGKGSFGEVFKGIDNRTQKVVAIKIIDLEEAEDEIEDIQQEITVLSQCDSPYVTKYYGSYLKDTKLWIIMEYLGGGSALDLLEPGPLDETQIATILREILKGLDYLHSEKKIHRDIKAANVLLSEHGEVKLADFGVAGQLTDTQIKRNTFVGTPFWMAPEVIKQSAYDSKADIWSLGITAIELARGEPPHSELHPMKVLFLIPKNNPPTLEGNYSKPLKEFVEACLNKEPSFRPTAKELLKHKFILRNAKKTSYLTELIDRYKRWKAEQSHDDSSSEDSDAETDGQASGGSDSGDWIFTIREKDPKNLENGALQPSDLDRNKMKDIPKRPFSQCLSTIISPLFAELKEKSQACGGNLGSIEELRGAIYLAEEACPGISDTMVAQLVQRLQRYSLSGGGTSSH

[13] = biological target: Serine/threonine-protein kinase 24 (Homo sapiens) (UniProt Q9Y6E0); details: at 10 µM
[14] = biological target: T3, Tyrosine-protein kinase Mer (Homo sapiens) (UniProt Q12866); details: at 1 µM
T3 sequence (whole entry): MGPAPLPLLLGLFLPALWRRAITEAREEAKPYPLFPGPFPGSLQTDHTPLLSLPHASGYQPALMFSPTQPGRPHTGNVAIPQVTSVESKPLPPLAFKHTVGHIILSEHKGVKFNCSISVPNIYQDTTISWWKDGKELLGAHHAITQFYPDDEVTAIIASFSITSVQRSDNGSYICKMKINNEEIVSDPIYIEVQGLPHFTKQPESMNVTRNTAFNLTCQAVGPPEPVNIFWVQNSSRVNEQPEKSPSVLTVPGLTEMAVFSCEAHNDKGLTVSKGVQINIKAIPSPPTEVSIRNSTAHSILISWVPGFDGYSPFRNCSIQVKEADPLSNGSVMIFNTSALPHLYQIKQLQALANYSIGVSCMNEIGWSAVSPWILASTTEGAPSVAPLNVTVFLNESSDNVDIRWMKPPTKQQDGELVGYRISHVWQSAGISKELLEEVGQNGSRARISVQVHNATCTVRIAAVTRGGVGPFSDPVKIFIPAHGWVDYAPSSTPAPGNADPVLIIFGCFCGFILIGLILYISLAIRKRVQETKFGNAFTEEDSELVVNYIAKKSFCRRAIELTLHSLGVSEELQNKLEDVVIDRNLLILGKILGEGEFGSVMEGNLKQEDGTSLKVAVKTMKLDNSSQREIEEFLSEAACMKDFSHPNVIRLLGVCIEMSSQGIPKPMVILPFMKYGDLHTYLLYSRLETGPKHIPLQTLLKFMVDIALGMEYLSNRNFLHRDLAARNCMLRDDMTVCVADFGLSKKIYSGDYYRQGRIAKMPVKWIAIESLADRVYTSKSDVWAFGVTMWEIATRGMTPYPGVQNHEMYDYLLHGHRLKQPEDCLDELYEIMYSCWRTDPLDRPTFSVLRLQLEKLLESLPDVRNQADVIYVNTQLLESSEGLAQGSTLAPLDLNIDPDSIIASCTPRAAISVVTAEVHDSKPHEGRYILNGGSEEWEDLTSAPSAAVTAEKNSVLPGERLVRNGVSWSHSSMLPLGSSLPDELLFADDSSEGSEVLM

[15] = biological target: T3, Tyrosine-protein kinase Mer (Homo sapiens); details: at 10 µM
[16] = biological target: Hepatocyte growth factor receptor (Homo sapiens) (UniProt P08581); details: at 10 µM
Chain of Hepatocyte growth factor receptor (Homo sapiens) (P08581 whole entry): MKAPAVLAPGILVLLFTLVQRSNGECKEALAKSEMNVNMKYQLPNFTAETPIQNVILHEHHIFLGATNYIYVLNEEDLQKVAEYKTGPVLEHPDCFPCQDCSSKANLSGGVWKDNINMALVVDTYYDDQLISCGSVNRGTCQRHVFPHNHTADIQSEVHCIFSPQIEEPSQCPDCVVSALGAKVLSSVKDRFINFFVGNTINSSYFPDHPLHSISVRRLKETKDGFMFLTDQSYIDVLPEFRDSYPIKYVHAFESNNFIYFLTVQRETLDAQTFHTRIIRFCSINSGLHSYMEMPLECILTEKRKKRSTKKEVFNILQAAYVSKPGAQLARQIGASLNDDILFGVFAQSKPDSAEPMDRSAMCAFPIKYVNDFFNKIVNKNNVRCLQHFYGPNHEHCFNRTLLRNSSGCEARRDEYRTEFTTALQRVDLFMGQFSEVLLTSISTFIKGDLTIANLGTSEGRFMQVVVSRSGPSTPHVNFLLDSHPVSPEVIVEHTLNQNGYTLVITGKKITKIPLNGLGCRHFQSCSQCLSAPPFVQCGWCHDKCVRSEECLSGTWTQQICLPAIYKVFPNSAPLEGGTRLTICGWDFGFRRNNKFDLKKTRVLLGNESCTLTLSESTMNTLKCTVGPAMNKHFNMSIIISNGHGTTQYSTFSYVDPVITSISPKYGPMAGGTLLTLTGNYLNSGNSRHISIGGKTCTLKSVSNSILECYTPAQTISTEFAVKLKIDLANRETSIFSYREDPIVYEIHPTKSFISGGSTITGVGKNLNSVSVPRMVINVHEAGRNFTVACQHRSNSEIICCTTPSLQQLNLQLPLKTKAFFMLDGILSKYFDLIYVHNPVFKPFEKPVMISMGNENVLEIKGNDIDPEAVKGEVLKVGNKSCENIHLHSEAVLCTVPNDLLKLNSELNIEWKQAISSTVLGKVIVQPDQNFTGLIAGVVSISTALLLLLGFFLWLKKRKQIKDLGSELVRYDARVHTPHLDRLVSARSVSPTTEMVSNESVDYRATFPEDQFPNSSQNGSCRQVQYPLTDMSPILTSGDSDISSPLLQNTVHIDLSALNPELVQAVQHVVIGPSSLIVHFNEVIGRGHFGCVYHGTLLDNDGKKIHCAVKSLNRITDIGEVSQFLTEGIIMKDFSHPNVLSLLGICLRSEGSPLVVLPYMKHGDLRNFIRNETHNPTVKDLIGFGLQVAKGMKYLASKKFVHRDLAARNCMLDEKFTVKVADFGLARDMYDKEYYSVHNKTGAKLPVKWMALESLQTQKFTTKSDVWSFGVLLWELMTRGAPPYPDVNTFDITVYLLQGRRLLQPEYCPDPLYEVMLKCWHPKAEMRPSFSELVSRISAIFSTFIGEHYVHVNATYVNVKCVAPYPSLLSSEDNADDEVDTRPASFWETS

[17] = biological target: MAP kinase-interacting serine/threonine-protein kinase 2 (Homo sapiens) (UniProt Q9HBH9); details: at 1 µM
Chain of MAP kinase-interacting serine/threonine-protein kinase 2 (Homo sapiens) (Q9HBH9 whole entry, looked up): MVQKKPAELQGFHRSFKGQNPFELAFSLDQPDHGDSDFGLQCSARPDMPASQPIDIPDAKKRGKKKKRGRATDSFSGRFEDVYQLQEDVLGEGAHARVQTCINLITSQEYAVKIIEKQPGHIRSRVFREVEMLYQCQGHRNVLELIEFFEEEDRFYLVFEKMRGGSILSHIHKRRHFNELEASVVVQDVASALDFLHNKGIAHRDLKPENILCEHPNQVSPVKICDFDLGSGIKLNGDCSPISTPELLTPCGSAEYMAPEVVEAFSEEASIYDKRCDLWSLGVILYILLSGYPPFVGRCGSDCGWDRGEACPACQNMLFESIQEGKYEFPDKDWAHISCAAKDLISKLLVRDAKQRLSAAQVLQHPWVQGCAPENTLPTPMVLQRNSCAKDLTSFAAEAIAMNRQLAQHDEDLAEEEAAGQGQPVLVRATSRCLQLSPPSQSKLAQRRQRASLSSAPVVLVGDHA

[18] = biological target: MAP kinase-interacting serine/threonine-protein kinase 2 (Homo sapiens) (UniProt Q9HBH9); details: at 10 µM
[19] = biological target: T2, Serine/threonine-protein kinase 3 (Homo sapiens); details: at 10 µM
[20] = biological target: Hepatocyte growth factor receptor (Homo sapiens) (UniProt P08581); details: at 1 µM

Structure (SMILES)	residual activity [1] [%]	residual activity [2] [%]	residual activity [3] [%]	residual activity [4] [%]	residual activity [5] [%]	residual activity [6] [%]	residual activity [7] [%]	residual activity [8] [%]	residual activity [9] [%]	residual activity [10] [%]	residual activity [11] [%]	residual activity [12] [%]	residual activity [13] [%]	residual activity [14] [%]	residual activity [15] [%]	residual activity [16] [%]	residual activity [17] [%]	residual activity [18] [%]	residual activity [19] [%]	residual activity [20] [%]
Cn1nc2c3c(cccc31)C(=O)c1ccccc1-2	92	85	99	83	93	79	98	97	72	72	97	74	69	53	21	84	81	72	–	–
COc1cc2ncnc(Nc3ccc(NC(=O)c4ccccc4)cc3)c2cc1OC	–	90	–	95	106	101	–	99	–	98	–	90	–	108	59	23	98	57	95	88
O=C1NC(=O)c2c1c1c3ccccc3[nH]c1c1[nH]c3cc(Br)ccc3c21	85	85	94	84	87	76	92	86	92	38	89	92	80	87	68	116	48	41	62	120
c1ccc(-c2n[nH]c3c2oc2ccccc23)cc1	98	115	–	74	95	70	–	–	88	58	–	66	67	95	70	70	80	24	–	87
COc1cc2ncc(-c3ccccc3)nc2cc1OC	98	79	–	–	83	88	134	92	–	–	–	65	71	–	62	68	–	–	100	92
Nc1cccc(-c2cc3c(Oc4cccc(O)c4)ncnc3[nH]2)c1	95	84	98	117	90	68	–	–	73	74	99	65	23	81	35	22	68	20	69	63
COc1cc2ncnc(N3CCN(C(=O)Nc4ccc(Oc5ccccc5)cc4)CC3)c2cc1OC	83	87	113	104	93	123	109	79	85	88	98	98	117	97	60	–	92	64	86	114
